# Data as given in PubChem BioAssay (NCATS).
# Results filed as inconclusive are left out. Active and inactive are the calls of the source. Calls follow the shape of the dose curve; as a rule, active = well fitted curve in the direction sought with a large enough effect; inconclusive = small, poorly fitted or top-dose-only effect, or another doubt; inactive = no such curve, though single readings can be large; an effect the other way counts as inactive or inconclusive.
# What was measured:
# [1] = BET inhibitor-based combinations targeting novel dependencies in MECOM-rearranged (r) AML: MV-4-11 cell line (AID 2202233); also: nearly all actives have a fitted effect of over 45% in size
# How it was run: (§1)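 Cells at 500/well were exposed for 48 hr to MIPE v5.0 drugs as 11-point dose curves. Viability was read by CellTiter-Glo luminescence and normalized to DMSO and empty-well controls. Activity was expressed as AUC and per-cell-line Z-AUC.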
# [2] = BET inhibitor-based combinations targeting novel dependencies in MECOM-rearranged (r) AML: OCI-AML3 cell line (AID 2202232); details: Potency: OCI-AML3 viability; also: nearly all actives have a fitted effect of over 35% in size
# How it was run: (§2)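 AML cell lines seeded at 500 cells/well, treated with 11-point dose curves for 48 h. Viability by CellTiter-Glo luminescence, normalised to DMSO and empty wells; activity expressed as AUC and per-cell-line Z-transformed AUC.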
# [3] = BET inhibitor-based combinations targeting novel dependencies in MECOM-rearranged (r) AML: HNT-34 cell line (AID 2202234); also: nearly all actives have a fitted effect of over 35% in size
# How it was run: as §1
# [4] = BET inhibitor-based combinations targeting novel dependencies in MECOM-rearranged (r) AML: AML-194 cell line (AID 2202237; also: nearly all actives have a fitted effect of over 40% in size)
# How it was run: as §2
# [5] = BET inhibitor-based combinations targeting novel dependencies in MECOM-rearranged (r) AML: AML-191 cell line (AID 2202236; also: nearly all actives have a fitted effect of over 35% in size)
# How it was run: as §2
# [6] = BET inhibitor-based combinations targeting novel dependencies in MECOM-rearranged (r) AML: UCSD-AML1 cell line (AID 2202235); also: nearly all actives have a fitted effect of over 40% in size
# How it was run: as §1
# Potency is read from the fitted curve at half-maximal effect.
structure (smiles),measurement,setting,value
COc1cc(NCc2ccc3nc(N)nc(N)c3c2C)cc(OC)c1OC,Potency,[1],5.9 µM (active)
Cc1onc(-c2ccccc2)c1-c1ccc(S(N)(=O)=O)cc1,Potency,[2],inactive
same,Potency,[3],inactive
same,Potency,[4],inactive
CNC(=O)[C@H]1O[C@@H](n2cnc3c(NCc4cccc(I)c4)nc(Cl)nc32)[C@H](O)[C@@H]1O,Potency,[2],inactive
same,Potency,[5],inactive
same,Potency,[4],inactive
O=c1cc(-c2ccc(O)c(O)c2)oc2cc(O)cc(O)c12,Potency,[1],8.33 µM (active)
CNc1nc(-c2ccc3c(N)n[nH]c3c2)cc(N2C[C@@H](C(=O)NC3CCCCC3)CC[C@H]2C)n1,Potency,[2],5.9 µM (active)
same,Potency,[1],14.8 µM (active)
same,Potency,[5],23.5 µM (active)
Cc1cccc(/C=N/Nc2cc(N3CCOCC3)nc(OCCc3ccccn3)n2)c1,Potency,[1],7.42 µM (active)
CCCCOc1ccc(CC(=O)NO)cc1,Potency,[2],13.2 µM (active)
same,Potency,[3],20.9 µM (active)
same,Potency,[4],23.5 µM (active)
C/C(O)=C(\C#N)C(=O)Nc1ccc(C(F)(F)F)cc1,Potency,[2],9.34 µM (active)
same,Potency,[3],14.8 µM (active)
same,Potency,[6],inactive
CN1CCN(C(=O)c2ccc(-c3ccc4c(C=O)c(O)ccc4c3)s2)CC1,Potency,[2],26.3 µM (active)
same,Potency,[3],16.6 µM (active)
OC1CCC(Oc2cccc3cnc(Nc4ccc5nc[nH]c5c4)nc23)CC1 (stereo unspecified),Potency,[2],1.48 µM (active)
same,Potency,[3],0.934 µM (active)
same,Potency,[6],0.934 µM (active)
same,Potency,[5],0.833 µM (active)
same,Potency,[4],1.32 µM (active)
NC(=O)c1cnc2[nH]ccc2c1NC1C2CC3C[C@H]1CC(O)(C3)C2 (stereo partly specified),Potency,[1],0.209 µM (active)
same,Potency,[3],8.33 µM (active)
C/C(=C\C(=O)Nc1ccccc1C(=O)O)c1ccc2ccccc2c1,Potency,[2],inactive
same,Potency,[3],inactive
same,Potency,[6],inactive
CO[C@H]1C[C@@H]2CC[C@@H](C)[C@@](O)(O2)C(=O)C(=O)N2CCCC[C@H]2C(=O)O[C@H]([C@H](C)C[C@@H]2CC[C@@H](OCCO)[C@H](OC)C2)CC(=O)[C@H](C)/C=C(/C)[C@@H](O)[C@@H](OC)C(=O)[C@H](C)C[C@H](C)/C=C\C=CC=C1C,Potency,[1],13.2 µM (active)
CC(C)(O)C1CCC(Nc2ccc3ncc(-c4cccc(C(F)(F)F)c4)n3n2)CC1 (stereo unspecified),Potency,[2],11.8 µM (active)
same,Potency,[3],6.61 µM (active)
same,Potency,[6],6.61 µM (active)
same,Potency,[5],5.9 µM (active)
Cc1ccc(NC(=O)c2cccc(C(C)(C)C#N)c2)cc1Nc1ccc2ncn(C)c(=O)c2c1,Potency,[2],0.0742 µM (active)
same,Potency,[3],0.662 µM (active)
CN[C@@H](C)C(=O)N[C@H](C(=O)N1CCC[C@H]1C(=O)Nc1snnc1-c1ccccc1)C1CCCCC1,Potency,[2],inactive
same,Potency,[3],inactive
same,Potency,[6],1.86 µM (active)
same,Potency,[4],3.32 µM (active)
COC(=O)C1=C(C)NC(c2ncc(F)cc2F)=N[C@@H]1c1ccc(F)cc1Cl,Potency,[2],inactive
same,Potency,[6],inactive
same,Potency,[5],inactive
same,Potency,[4],inactive
O=C(NCc1ccncc1)C12C[C@H]3C[C@@H](C1)CC(c1ccc(Cl)cc1)(C3)C2,Potency,[2],20.9 µM (active)
same,Potency,[6],inactive
Clc1ccc(COC(Cn2ccnc2)c2ccc(Cl)cc2Cl)cc1 (stereo unspecified),Potency,[1],20.9 µM (active)
COc1cc(C(=O)NC(N)=Nc2ccc(C)c(NC(=O)c3ccc(-c4ccccc4)cc3)c2)cc(OC)c1OC,Potency,[2],18.6 µM (active)
same,Potency,[3],18.6 µM (active)
same,Potency,[5],18.6 µM (active)
same,Potency,[4],23.5 µM (active)
COc1ccc(COc2ccc(Cc3cnc(N)nc3N)cc2OC)cc1,Potency,[1],inactive
COC(=O)N[C@H](C(=O)N1CCC[C@H]1c1ncc(-c2ccc(-c3ccc(-c4cnc([C@@H]5CCCN5C(=O)[C@@H](NC(=O)OC)C(C)C)[nH]4)cc3)cc2)[nH]1)C(C)C,Potency,[2],inactive
same,Potency,[6],inactive
CO[C@H]1/C=C/O[C@@]2(C)Oc3c(C)c(O)c4c(O)c(c(/C=N\N5CCN(C6CCCC6)CC5)c(O)c4c3C2=O)NC(=O)/C(C)=C\C=C\[C@H](C)[C@H](O)[C@@H](C)[C@@H](O)[C@@H](C)[C@H](OC(C)=O)[C@@H]1C,Potency,[1],23.5 µM (active)
Cc1c(-c2ccc(-c3ccccc3F)cc2)nc2ccc(F)cc2c1C(=O)O,Potency,[1],0.209 µM (active)
same,Potency,[3],inactive
same,Potency,[4],0.662 µM (active)
Nc1nccc(-c2c(-c3ccc(F)cc3)ncn2C2CCN(Cc3ccon3)CC2)n1,Potency,[1],10.5 µM (active)
same,Potency,[3],8.33 µM (active)
CNC(=O)[C@@H](NC(=O)[C@H](CC(C)C)[C@H](O)C(=O)NO)C(C)(C)C,Potency,[1],16.6 µM (active)
same,Potency,[3],14.8 µM (active)
same,Potency,[6],inactive
same,Potency,[5],20.9 µM (active)
COC(=O)C1=C(C)NC(c2ncc(F)cc2F)=N[C@H]1c1ccc(F)cc1Cl,Potency,[1],18.6 µM (active)
same,Potency,[3],16.6 µM (active)
CCCCN(CCCC)CCC(O)c1cc2c(Cl)cc(Cl)cc2c2cc(C(F)(F)F)ccc12 (stereo unspecified),Potency,[1],18.6 µM (active)
same,Potency,[6],26.3 µM (active)
same,Potency,[4],29.5 µM (active)
CCN1C(=O)N2Cc3cc(OC)cc(OC)c3[C@@H](C)C=C2C12CCN(Cc1cc(C)cc(C)c1)CC2,Potency,[1],29.5 µM (active)
same,Potency,[3],23.5 µM (active)
COc1ccc2[nH]c3c(c2c1)CCN[C@]31CS[C@@H]2c3c(OC(C)=O)c(C)c4c(c3[C@H](COC1=O)N1[C@@H]2[C@H]2c3c(cc(C)c(OC)c3O)C[C@@H]([C@@H]1O)N2C)OCO4,Potency,[1],0.0019 µM (active)
same,Potency,[3],0.0034 µM (active)
same,Potency,[5],0.0048 µM (active)
same,Potency,[4],0.0038 µM (active)
Cc1[nH]c(/C=C2\C(=O)Nc3ccc(S(=O)(=O)Cc4c(Cl)cccc4Cl)cc32)c(C)c1C(=O)N1CCC[C@@H]1CN1CCCC1,Potency,[1],5.9 µM (active)
same,Potency,[3],18.6 µM (active)
same,Potency,[6],8.33 µM (active)
same,Potency,[5],9.34 µM (active)
same,Potency,[4],9.34 µM (active)
CNC(=O)c1ccc(N2C(=S)N(c3ccc(C#N)c(C(F)(F)F)c3)C(=O)C2(C)C)cc1F,Potency,[1],18.6 µM (active)
same,Potency,[6],inactive
same,Potency,[5],inactive
same,Potency,[4],inactive
CN(C)c1ccc(O)c2c1C[C@H]1C[C@H]3[C@H](N(C)C)C(=O)C(C(N)=O)=C(O)[C@@]3(O)C(=O)C1=C2O,Potency,[1],inactive
same,Potency,[3],13.2 µM (active)
same,Potency,[6],inactive
C[C@H](NC(=O)[C@H]1NCC[C@@H]1O)c1ccc(-c2noc(CCC3CCCC3)n2)cc1,Potency,[1],inactive
same,Potency,[6],inactive
same,Potency,[5],20.9 µM (active)
same,Potency,[4],inactive
[2H]c1nc(C)nc([2H])c1-c1cc(NC[C@@H](C)c2cccc3c(C(=O)NC)ccnc23)ncn1,Potency,[1],inactive
same,outcome,[3],inactive
same,Potency,[6],inactive
C[C@@H]1CC[C@@]2(OC1)OC1CC3C4CC=C5CC(O)CCC5(C)C4CCC3(C)C1[C@@H]2C (stereo partly specified),Potency,[1],inactive
same,Potency,[6],inactive
COc1ccc2[nH]c(C(=O)N3CCC(CC(C)(C)O)CC3)cc2c1,Potency,[1],inactive
same,Potency,[3],inactive
same,Potency,[6],inactive
same,Potency,[4],inactive
O=C(Nc1ccc(OC(F)(F)Cl)cc1)c1cnc(N2CC[C@@H](O)C2)c(-c2ccn[nH]2)c1,Potency,[1],20.9 µM (active)
same,Potency,[3],0.0105 µM (active)
same,Potency,[6],inactive
same,Potency,[4],18.6 µM (active)
CCN1C(=O)CNc2ncc(-c3ccc(-c4ncn[nH]4)nc3C)nc21,Potency,[1],1.66 µM (active)
same,Potency,[3],2.09 µM (active)
same,Potency,[6],0.186 µM (active)
C[C@@H](O)[C@@H](C)Oc1nc(Nc2ccc(S(=N)(=O)C3CC3)cc2)ncc1C(F)(F)F (stereo partly specified),Potency,[1],14.8 µM (active)
same,Potency,[3],16.6 µM (active)
same,Potency,[6],20.9 µM (active)
same,Potency,[4],16.6 µM (active)
Cc1ccc([C@@H]2O[C@H](CO)[C@@H](O)[C@H](O)[C@H]2O)cc1Cc1ccc(-c2ccc(F)cc2)s1,Potency,[1],13.2 µM (active)
same,Potency,[6],inactive
same,Potency,[5],20.9 µM (active)
same,Potency,[4],inactive
O=C(Nc1cccc(Nc2ncc(Br)c(NCCc3cnc[nH]3)n2)c1)N1CCCC1,Potency,[1],0.118 µM (active)
same,Potency,[3],1.66 µM (active)
same,Potency,[6],1.18 µM (active)
CONC(=O)Nc1ccc(-c2sc3c(c2CN(C)C)c(=O)n(-c2ccc(OC)nn2)c(=O)n3Cc2c(F)cccc2F)cc1,Potency,[1],inactive
same,Potency,[3],inactive
same,Potency,[6],inactive
same,Potency,[4],inactive
Clc1ccc(C(Cn2ccnc2)OCc2ccsc2Cl)c(Cl)c1 (stereo unspecified),Potency,[1],23.5 µM (active)
same,Potency,[3],18.6 µM (active)
same,Potency,[5],23.5 µM (active)
same,Potency,[4],23.5 µM (active)
COc1cc(OCc2cccc(-c3ccccc3)c2C)cc(OC)c1CN1CCCC[C@H]1C(=O)O,Potency,[1],20.9 µM (active)
same,Potency,[6],inactive
Cc1ccc(-c2ncc(Cl)cc2-c2ccc(S(C)(=O)=O)cc2)cn1,Potency,[1],inactive
same,Potency,[3],inactive
same,Potency,[6],inactive
same,Potency,[5],inactive
same,Potency,[4],inactive
CCN(CC)C(=S)SSC(=S)N(CC)CC,Potency,[1],0.263 µM (active)
same,Potency,[3],0.332 µM (active)
same,Potency,[5],0.296 µM (active)
same,Potency,[4],0.296 µM (active)
COc1ccc(Cl)cc1-c1cc(=O)[nH]c(=S)n1CC(N)=O,Potency,[1],inactive
same,Potency,[3],inactive
same,Potency,[6],inactive
Cc1ccc(Nc2nnc(Cc3ccncc3)c3ccccc23)cc1Br,Potency,[1],16.6 µM (active)
same,Potency,[3],20.9 µM (active)
same,Potency,[6],inactive
CCNC(=O)Nc1ccc(Oc2ncnc(N)c2/C=N/OC)cc1Cl,Potency,[1],18.6 µM (active)
same,Potency,[3],20.9 µM (active)
same,Potency,[6],23.5 µM (active)
same,Potency,[5],16.6 µM (active)
same,Potency,[4],23.5 µM (active)
Cc1c(CN2CCN(C(=O)[C@H](C)O)CC2)sc2c(N3CCOCC3)nc(-c3cnc(N)nc3)nc12,Potency,[1],0.525 µM (active)
same,Potency,[6],0.0525 µM (active)
Cc1ccc(-c2nc(N)nc3c2nnn3Cc2cccc(CO[C@H]3CCOC3)n2)o1,Potency,[1],inactive
same,Potency,[3],inactive
same,Potency,[6],inactive
same,Potency,[4],inactive
Cc1ccc(Nc2cc(N[C@@H]3CCCC[C@@H]3N)nnc2C(N)=O)nc1C,Potency,[1],3.72 µM (active)
same,Potency,[3],16.6 µM (active)
same,Potency,[5],18.6 µM (active)
same,Potency,[4],20.9 µM (active)
CO[C@H]1O[C@@H]2O[C@@]3(C)CC[C@H]4[C@H](C)CC[C@@H]([C@H]1C)[C@@]24OO3,Potency,[1],4.17 µM (active)
same,Potency,[6],inactive
same,Potency,[5],16.6 µM (active)
O=c1oc2c(C3OCCCO3)c(O)ccc2c2c1CNCC2,Potency,[1],inactive
same,Potency,[3],inactive
same,Potency,[6],inactive
same,Potency,[5],18.6 µM (active)
same,Potency,[4],inactive
COc1ccc(C2=N[C@H](c3ccc(Cl)cc3)[C@H](c3ccc(Cl)cc3)N2C(=O)N2CCNC(=O)C2)c(OC(C)C)c1,Potency,[1],23.5 µM (active)
same,Potency,[3],23.5 µM (active)
same,Potency,[6],inactive
same,Potency,[5],26.3 µM (active)
